NS1 inh: influenza NS1 inhibition. AID 2326. 270,000 tested, 0.4% active. Potency, µM (series often up to 46.1 µM); calls by dose curve; further: actives are rising curves; nearly all actives have a fitted effect of over 50% in size
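A cell-based growth assay was used: compounds that relieve NS1-induced slow growth of budding yeast raise OD600. Assay medium was yeast nitrogen base with ammonium sulphate and -URA supplement, pH 6.0, with 2% galactose.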
Sm TGR block: S. mansoni TGR enzyme inhibition; Q962Y6; Potency, µM (titrated, usually from 114 µM), hits mostly inhibitors; 360,000 tested, 3% active; purified TGR, DTNB reduction, TNB absorbance 405 nm; further: nearly all actives have a fitted effect of over 60% in size
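TGR 20 nM + NADPH 100 uM (dispensed conc.), cpd preinc 15 min RT; start with NADPH (500 uM addition) then DTNB (15 mM addition). Kinetic TNB absorbance, 405 nm filter. Four-parameter Hill fit across titration.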
Shiga inhibitor: blocks Shiga toxin action in Vero cells; Vero cells, Shiga toxin protein synthesis inhibition reporter; inhibition, % at 38.7 µM; 290,000 tested, 9.2% active; AID 2315; in the data active means inhibition mostly above about 28%, no sharp cut-off; inactive means mostly below about 43%
Cycloheximide cs: affects cycloheximide protein synthesis inhibition readout, counter-screen | cell reporter, cycloheximide protein synthesis inhibition counterscreen | AID 2314 | 300,000 tested, 12% active | max response, %; in the data active means max response mostly above about 13%, no sharp cut-off; inactive means mostly below about 14%; further: read at 38.3 µM for the half of the compounds with a filed dose
Pf growth 96h: inhibits malaria parasite growth, 96 h; Potency, µM (highest dose often 28.7 µM), actives largely listed as inhibitors; P. falciparum luciferase reporter growth, 96 h; 320,000 tested, 6.9% active; AID 504834
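Compounds incubated with erythrocytes infected by luciferase-expressing P. falciparum (2% hematocrit, 0.05% parasitemia final) for 96 hours, 37 C in 5% CO2. Growth inhibition scored as decreased luciferase luminescence.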
Pf growth 48h: P. falciparum growth inhibition at 48 hours (one generation); AID 504832; P. falciparum luciferase growth in erythrocytes, 48 h; Potency, µM (top dose mostly 28.7 µM), hits mostly inhibitors; 310,000 tested, 5.9% active
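A one-generation exposure of luciferase-tagged malaria parasites in RPMI 1640/Albumax erythrocyte culture, 37 C and 5% CO2. Inhibition is inferred from decreased luminescence after adding detection reagent.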
Each line names hits and unclear results; the compound was inactive in the other large screens; ! = a repeat was not active. This is a sample that favours compounds with a hit; in the whole collection about 21% have one here. Unless noted, the call rests on the fitted dose curve; in most records, active means well fitted curve in the direction sought with a large enough effect; inconclusive means small, poorly fitted or top-dose-only effect, or another doubt; inactive means no such curve, though single readings can be large; an effect the other way counts as inactive or inconclusive.

CCCC(=O)Nc1ccc(C(=O)NNC(=S)NC(=O)c2cccs2)cc1	none
O=C(CNc1cccc(S(=O)(=O)N2CCCC2)c1)Nc1cccc(F)c1	Pf growth 96h 10µM, Pf growth 48h 3.7µM (no result: NS1 inh, Shiga inhibitor, Cycloheximide cs)
Cc1ccccc1NC(=O)Cn1c(NCC(C)O)nc2ccccc21 (stereo unspecified)	none
CCOc1ccc(-c2nnc(SCC(=O)N3CCOCC3)o2)cc1	Shiga inhibitor 69, Cycloheximide cs 24, Pf growth 96h inconclusive
Cc1c(CCC(=O)N2CCC[C@H]2C(=O)O)c(=O)oc2c(C)c3oc4c(c3cc12)CCCC4	Cycloheximide cs 8.5
O=C(CSc1ncccn1)NC(=O)Cc1ccccc1	none (no result: NS1 inh, Shiga inhibitor, Cycloheximide cs)
N#Cc1nc(-c2cccs2)oc1NCc1ccccc1Cl	Shiga inhibitor 86, Cycloheximide cs 18 (no result: Pf growth 96h)
Cc1nc(NC(=O)c2ccccc2)sc1-c1csc(Nc2ccc(Cl)cc2Cl)n1	Pf growth 96h 3.29µM, Pf growth 48h 10.4µM
Cc1ccncc1C(=O)O	none (no result: NS1 inh, Sm TGR block, Pf growth 96h, Pf growth 48h)
Cc1cccc(C)c1NC(=O)Cn1c(=O)n(CCC(=O)NCc2ccccc2Cl)c(=O)c2sccc21	none (no result: NS1 inh, Shiga inhibitor, Cycloheximide cs, Pf growth 96h, Pf growth 48h)
O=C(CSc1cccc[n+]1[O-])N1CCCc2ccccc21	Cycloheximide cs 23 (no result: NS1 inh)
CN(C)CCCN(C(=O)c1ccc(S(=O)(=O)N2CCCCCC2)cc1)c1nc2ccc(F)cc2s1	Pf growth 96h inconclusive, Pf growth 48h inconclusive
CC(=O)c1cccc(-n2c(=O)c3c4c(sc3n(Cc3cccc(C)c3)c2=O)CN(C(C)=O)CC4)c1	none (no result: NS1 inh, Shiga inhibitor, Cycloheximide cs, Pf growth 96h, Pf growth 48h)
Cc1cc(-c2ccc(C)c(S(=O)(=O)NCc3cccs3)c2)on1	none (no result: NS1 inh, Shiga inhibitor, Cycloheximide cs, Pf growth 96h, Pf growth 48h)
CCN1CCN(C(=O)CCc2nnc(CCc3ccc(OC)cc3)o2)[C@@H](C)C1=O	Cycloheximide cs 23
CCOC(=O)c1cc(-c2ccccc2)sc1NC(=O)c1ccc(OC)c(OC)c1	Pf growth 96h inconclusive
Cc1cccc(C)c1NC(=O)CNC(=O)c1ccc(COc2ccccc2)cc1	none (no result: NS1 inh, Shiga inhibitor, Cycloheximide cs)
CN(Cc1ccc2nonc2c1)Cc1nc(Cc2cccc(F)c2)no1	Pf growth 96h 13µM, Pf growth 48h inconclusive
COc1cc2c(cc1C1NC(=S)NC(C)=C1C(=O)N(C)C)CCCC2 (stereo unspecified)	none
CCC1(c2ccccc2)ON(c2c(Br)cccc2Br)C1=O (stereo unspecified)	Pf growth 96h 0.41µM, Pf growth 48h 0.41µM (no result: NS1 inh, Shiga inhibitor, Cycloheximide cs)
Cc1ccc(C)c(-n2sc3ccc(F)cc3c2=O)c1	Pf growth 96h 1.47µM, Pf growth 48h 2.08µM (no result: NS1 inh, Shiga inhibitor, Cycloheximide cs)
Clc1ccc(OCc2cc(-c3ccccc3)no2)c(Cl)c1	Shiga inhibitor 69.2, Cycloheximide cs 40.3
COc1cc(Nc2nc(SCc3ccccc3Cl)nc3ccccc23)cc(OC)c1	none (no result: NS1 inh, Shiga inhibitor, Cycloheximide cs, Pf growth 96h, Pf growth 48h)
COc1ccc(S(=O)(=O)n2ccc(-c3ccc4c(c3)CCC(C)(C)O4)n2)cc1	Pf growth 96h 9.3µM, Pf growth 48h 10µM
COc1ccc(NC(=O)CC(NCCc2ccccc2)C(=O)O)c(OC)c1 (stereo unspecified)	none
COc1ccc(NC(=O)COC(=O)CCCN2C(=O)c3ccccc3C2=O)cc1Cl	none
O=C(COC(=O)c1ccc[nH]c1=O)NCCCc1ccccc1	none (no result: NS1 inh, Shiga inhibitor, Cycloheximide cs)
CCOc1ccc2[nH]c3c(=O)n(CCc4ccc(OC)cc4)cnc3c2c1	none
CCN1C(=NCc2ccco2)N[C@@H](c2cccc(F)c2)C(C(=O)OC)=C1C	Pf growth 96h inconclusive, Pf growth 48h inconclusive
O=C(CSc1nccn1Cc1ccco1)Nc1cccc(F)c1	Shiga inhibitor 38.8, Cycloheximide cs 26.9
O=CC(=O)c1ccccc1	none (no result: NS1 inh, Shiga inhibitor, Cycloheximide cs)
CCN(CC)c1ccc(/C=N/N2CCOCC2)cc1	Shiga inhibitor 52, Cycloheximide cs 53, Pf growth 96h inconclusive
S=c1sc2c(Cl)ncnc2n1-c1ccccc1	Sm TGR block 3.2µM (no result: NS1 inh)
Cc1cc(NC(=O)CC2CCCC2)n(-c2nc3ccccc3[nH]2)n1	Sm TGR block 22µM, Pf growth 96h 5.9µM, Pf growth 48h inconclusive
Cc1cc(=O)n2[nH]c(N)c(N=Nc3ccccc3F)c2n1	none
CCOc1ccccc1C(=O)Nc1cccc(-c2nnc(-c3ccccc3)o2)c1	Pf growth 96h inconclusive
COc1ccc(S(=O)(=O)N2N=C(c3ccc(NS(C)(=O)=O)cc3)CC2c2ccco2)cc1 (stereo unspecified)	Sm TGR block 14µM (no result: NS1 inh)
N#CC(=C1CCCC1)c1nc(-c2ccccc2O)cs1	Sm TGR block 25µM, Shiga inhibitor 106, Cycloheximide cs 54
Cc1ccc(S(=O)(=O)n2ccc3c(OCCOCCSCC(NC(=O)OC(C)(C)C)C(=O)O)cccc32)cc1 (stereo unspecified)	Pf growth 96h 9.28µM, Pf growth 48h inconclusive
Cc1ccnc(NC(=O)c2ccc(S(=O)(=O)N3CCCC3)cc2)c1	none (no result: NS1 inh, Shiga inhibitor, Cycloheximide cs)
COc1ccc(N)cc1-n1cnnn1	none (no result: NS1 inh)
CCN1CCN(C(c2ccc(SC)cc2)c2c(O)cc(C)n(Cc3ccco3)c2=O)CC1 (stereo unspecified)	Sm TGR block 3.5µM (no result: NS1 inh, Shiga inhibitor, Cycloheximide cs, Pf growth 96h, Pf growth 48h)
N#Cc1nc(COc2cccc(Cl)c2)oc1NCc1ccco1	Cycloheximide cs 50 (no result: Pf growth 48h)
